Molecules are shown by their SMILES. Where “and” joins values, the source holds several entries; their conditions need not be identical. Equal values may be shown once. Unmarked numbers belong to inactive results. Records with an inconclusive call do not appear. Calls of active or inactive are those of the source. Unless noted, calls come from the whole dose curve; as a rule, active = well fitted curve in the direction sought with a large enough effect; inconclusive = small, poorly fitted or top-dose-only effect, or another doubt; inactive = no such curve, though single readings can be large; an effect the other way counts as inactive or inconclusive.

Assay [1] is described as follows: Cell Viability - NIH 3T3 (AID 541).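 For activity change, negative = cytotoxicity: plate controls were DMSO alone for no effect and tamoxifen positive control for full effect.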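 Note: cells exposed to compound for 40 hours; nearly all actives have a fitted effect of over 25% in size.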 Note: potency is the fitted concentration of half-maximal effect. The conditions noted are these: NIH 3T3 cell viability, qHTS; activity change, negative = cytotoxicity: at 92.2 µM (top of the series). In short, it runs like this: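 AC50 values reflect concentration-dependent loss of intracellular ATP in NIH 3T3 cells after 40 hr treatment in complete culture medium, quantified by luciferase-based luminescence.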
In general terms: qHTS replaces the single test concentration by a dilution series.

Assay [2] in a line: Cell Viability - HUV-EC-C (AID 542).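 Note: cells exposed to compound for 40 hours; % is set by controls: 0 for no effect and ±100 for the full control effect; nearly all actives have a fitted effect of over 35% in size.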 In short, it runs like this:
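Decrease in cellular ATP, quantified by luciferase luminescence, reflects toxicity in normal human vascular endothelial HUV-EC-C cells given compound for 40 hr in complete culture medium. Values are AC50s from concentration-response curves.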

Assay [3] in a line: Cellular Toxicity (caspase-3) HUV-EC-C (AID 656).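 Note: 0% = DMSO basal and 100% = 100 µM tamoxifen.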 An outline of the steps: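 Luminescent caspase-3/7 activation (aminoluciferin substrate cleavage) in HUV-EC-C cells after 16 hr compound exposure, 37°C. Signal normalized to DMSO basal and 100 uM tamoxifen as 100%; AC50 from concentration-response fitted with the Hill equation.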
The nature of assay [4]: Cellular Toxicity (caspase-3) SHSY5Y (AID 657).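 Note: cells exposed to compound for 16 hours at 37 °C.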 An outline of the steps: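 Luminescent caspase-3/7 readout (aminoluciferin release) in SH-SY5Y cells after 16 h compound exposure in complete medium. Activity scaled between DMSO basal and 10 uM staurosporine as 100%; concentration-response fitted to Hill equation for AC50.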
Assay [5] in a line: Cellular Toxicity (caspase-3) Mesangial (AID 660).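 Note: combined caspase 3 and 7 activity read by Caspase-Glo luminescence; cells exposed to compound for 16 h before the caspase read.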 In short, it runs like this: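 Concentration-response qHTS: compound-induced rise in caspase 3/7 luminescence in human mesangial cells after 16 h, normalized to DMSO and 100 uM tamoxifen controls.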
Assay [6] in a line: Cellular Toxicity (caspase-3) Renal Proximal Tubule (AID 667).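 Note: cells exposed to compound for 16 hours at 37 °C before detection; 0% = DMSO basal and 100% = 10 µM staurosporine.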 In short, it runs like this: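 Luminescent caspase 3/7 signal from peptide-aminoluciferin cleavage measures apoptosis in freshly isolated rat kidney proximal tubule cells after 16 h compound exposure. Concentration-response data are normalized to DMSO and 10 uM staurosporine, and AC50 values come from Hill equation fits.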

The nature of assay [7]: Cell Viability - LYMP2-003 (AID 965).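 Note: cells exposed to compounds for 24 h before reading; 0% = DMSO only and full effect = 92 µM tetraoctylammonium bromide; nearly all actives have a fitted effect of over 50% in size.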 An outline of the steps: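 CellTiter-Glo luminescence (cellular ATP) after 24 h compound exposure at 37 C in complete medium; 2500 cells/well, 5 h settling beforehand. Concentration-response fitted to standard Hill equation for AC50. Tetraoctylammonium bromide served as positive control.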
The nature of assay [8]: Cell Viability - LYMP2-013 (AID 970).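 Note: 0% = DMSO only and full inhibition = tetraoctylammonium bromide control; nearly all actives have a fitted effect of over 55% in size.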 An outline of the steps: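 Acute toxicity was measured in human lymphoblastoid cells (2500/well) exposed to compound titrations for 24 hr, with ATP luminescence (CellTiter-Glo) as read-out and AC50 fitted by Hill equation.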
Assay [9] can be described thus: Cell Viability - LYMP2-023 (AID 975).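 Note: cellular ATP measured by luciferase luminescence as viability proxy; cells exposed to compound for 24 hours at 37 °C; plate controls were DMSO only for no effect and 92 µM tetraoctylammonium bromide control for full effect; nearly all actives have a fitted effect of over 55% in size.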 An outline of the steps: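 Concentration-dependent drop in intracellular ATP measures acute cytotoxicity in a human lymphoblastoid line treated for 24 hours in complete culture medium. AC50 values are taken from Hill-equation fits of qHTS data.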
Assay [10] can be described thus: Cell Viability - LYMP2-010 (AID 981).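 Note: cells exposed to compound for 24 hours at 37 °C; % is set by controls: 0 for no effect and ±100 for the full control effect; nearly all actives have a fitted effect of over 55% in size.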 In short, it runs like this: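 Acute toxicity is scored as a concentration-dependent loss of cellular ATP in human lymphoblastoid cells after 24 hr compound exposure in complete medium. Tetraoctylammonium bromide is the positive control.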
Assay [11] can be described thus: Cell Viability - LYMP2-024 (AID 988).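 Note: cells exposed to compound for 24 hr at 37 °C; plate controls were DMSO only for no effect and 92 µM tetraoctylammonium bromide for full effect; nearly all actives have a fitted effect of over 60% in size.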 An outline of the steps:
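Acute toxicity is measured as concentration-dependent loss of intracellular ATP in a human lymphoblastoid line treated 24 hours at 37 C. Luciferase luminescence quantifies ATP; AC50 values come from standard Hill-equation modelling.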

The target of assay [12] is Peroxisome proliferator-activated receptor delta (Homo sapiens) (UniProt Q03181). In words: qHTS assay for small molecule agonists of peroxisome proliferator-activated receptor delta signaling (AID 588534; calls by dose curve;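 note: 0% = DMSO basal wells and 100% = positive control agonist at 10 µM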). In short, it runs like this:
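Reporter cells were plated and held 5 hrs at 37 C before compounds were added. After 18 hrs at 37 C, CCF4 dye was loaded for 2 hrs at RT and fluorescence measured.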

In assay [13] the target is Vitamin D3 receptor (Homo sapiens) (UniProt P11473). Description: qHTS assay for small molecule antagonists of vitamin D receptor signaling (AID 588541; calls by dose curve;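 note: receptor activated by calcitriol during compound treatment; % is set by controls: 0 for no effect and ±100 for the full control effect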). An outline of the steps:
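VDR-UAS-bla HEK293T cells in 2% charcoal-stripped FBS were stimulated with 1-alpha,25-dihydroxyvitamin D3 (3 nM final) plus compound for 16 h at 37 C. The beta-lactamase CCF4 readout was normalized to 50 nM agonist and DMSO, and Hill fits gave IC50.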

The nature of assay [14]: qHTS assay for small molecule activators of the p53 signaling pathway (AID 651743; active = well fitted activation curve with a large enough effect in the signal ratio, not every such curve was filed as active; the % refers to the signal ratio; note: % of control where 0% means no effect). To be noted: HCT-116 p53RE-bla, beta-lactamase FRET ratio, 16 h; activation: hits give high values. An outline of the steps:
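HCT-116 p53RE-bla, 4,000 cells/well; 5 h settle; cpd/DMSO 16 h, 37 C; LiveBLAzer B/G 2 h RT; fluorescence intensity.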

Assay [15] concerns the target Tumor necrosis factor (Homo sapiens) (UniProt P01375). In words: qHTS assay to identify small molecules that stimulate Tumor Necrosis Factor-alpha (TNF-alpha) secretion (AID 651757; active = well fitted curve in the direction sought with a large enough effect in the signal ratio; the % refers to the signal ratio; note: 0% is about no effect). In short, it runs like this:
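Secreted TNF-alpha from compound-treated THP-1 cells (17 hrs, 37 C) was quantified with a homogeneous time-resolved fluorescence antibody assay.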

The nature of assay [16]: qHTS assay for small molecule activators of the human pregnane X receptor (PXR) signaling pathway (AID 720659; call rule not given here; note: 0% is about no effect).
Assay [17] in a line: Cell Viability - HepG2 (AID 433; calls by dose curve;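 note: potency is the fitted concentration of half-maximal effect; cells exposed to compound for 40 hours; potency for ATP loss meaning cytotoxicity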). To be noted: qHTS. An outline of the steps: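 ATP luminescence (CellTiter-Glo) after 40 h compound exposure, 37 °C, HepG2, 1500 cells/well, complete medium. Normalized: DMSO = basal, 100 uM tamoxifen = 100% inhibition. AC50 via standard Hill equation.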
Assay [18] can be described thus: Cell Viability - Renal Proximal Tubule (AID 545).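 Note: cells exposed to compound for 40 hours; 0% = DMSO only and -100% = 100 µM tamoxifen; nearly all actives have a fitted effect of over 40% in size.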 In short, it runs like this:
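Rat kidney proximal tubule cells, freshly isolated; 1000 cells/well, 5 hr settle, compound 40 hr 37 °C. CellTiter-Glo 20 min RT, luminescence read. AC50 by standard Hill fit.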

Assay [19] in a line: Cell Viability - LYMP2-011 (AID 969).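 Note: 0% = DMSO only and full inhibition = 92 µM tetraoctylammonium bromide; nearly all actives have a fitted effect of over 60% in size.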 An outline of the steps:
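Acute toxicity is scored as a concentration-dependent drop in intracellular ATP of a human lymphoblastoid line after 24 hr treatment. Values are AC50s modeled with the Hill equation.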

Assay [20] is described as follows: Cell Viability - Mesenchymal (AID 546).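 Note: cells exposed to compound for 40 hours before reading; 0% = DMSO only and -100% = 100 µM tamoxifen.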 In short, it runs like this: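 Human kidney mesenchymal cells from normal renal glomeruli, 1000 cells/well, rested 5 hr at 37 °C, then treated 40 hr at 37 °C in complete medium. Cellular ATP read by CellTiter-Glo luminescence; AC50 from Hill-equation fits.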

Vitamin D3 receptor (Homo sapiens), sequence (P11473 whole entry, looked up): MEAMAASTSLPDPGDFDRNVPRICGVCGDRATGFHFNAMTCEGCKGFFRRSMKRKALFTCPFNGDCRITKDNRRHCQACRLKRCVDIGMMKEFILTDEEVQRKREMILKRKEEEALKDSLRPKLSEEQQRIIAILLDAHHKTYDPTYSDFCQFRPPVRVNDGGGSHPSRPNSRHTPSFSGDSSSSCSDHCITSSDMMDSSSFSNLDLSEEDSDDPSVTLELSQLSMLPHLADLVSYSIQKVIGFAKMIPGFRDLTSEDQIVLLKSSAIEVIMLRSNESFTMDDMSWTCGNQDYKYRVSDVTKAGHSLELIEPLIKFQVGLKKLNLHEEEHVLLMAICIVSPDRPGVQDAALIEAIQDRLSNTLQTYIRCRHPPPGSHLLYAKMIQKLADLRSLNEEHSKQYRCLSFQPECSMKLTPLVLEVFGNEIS
Tumor necrosis factor (Homo sapiens), sequence (P01375 whole entry, looked up): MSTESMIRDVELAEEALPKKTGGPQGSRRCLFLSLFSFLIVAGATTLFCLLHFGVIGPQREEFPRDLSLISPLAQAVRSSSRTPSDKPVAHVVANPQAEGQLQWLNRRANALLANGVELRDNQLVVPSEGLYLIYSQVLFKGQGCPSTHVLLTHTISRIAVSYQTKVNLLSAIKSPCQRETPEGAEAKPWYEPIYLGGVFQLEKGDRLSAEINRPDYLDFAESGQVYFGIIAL
Peroxisome proliferator-activated receptor delta (Homo sapiens), sequence (Q03181 whole entry, looked up): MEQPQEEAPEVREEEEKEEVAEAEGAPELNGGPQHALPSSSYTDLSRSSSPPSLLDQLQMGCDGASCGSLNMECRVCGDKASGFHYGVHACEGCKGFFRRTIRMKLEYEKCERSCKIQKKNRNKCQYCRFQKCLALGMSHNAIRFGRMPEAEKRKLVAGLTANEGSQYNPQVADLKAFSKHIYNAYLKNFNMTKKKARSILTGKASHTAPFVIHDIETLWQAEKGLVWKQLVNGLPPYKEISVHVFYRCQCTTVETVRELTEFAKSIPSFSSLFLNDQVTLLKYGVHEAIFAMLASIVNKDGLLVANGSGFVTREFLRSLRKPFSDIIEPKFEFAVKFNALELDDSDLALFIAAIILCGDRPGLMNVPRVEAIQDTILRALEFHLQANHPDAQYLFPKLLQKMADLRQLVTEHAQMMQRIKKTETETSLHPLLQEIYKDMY

With `CN(C)C(=O)Nc1cccc(C(F)(F)F)c1`, the Potency entry in assay [1], in [2], in assay [7], in [8], in assay [9] and in [10] was “inactive” in each case. For the same compound, the Potency entry in [11] is “inactive”. Moreover, the compound was classed as inactive in [3], in [4], in assay [5], in assay [6], in [12] and in [13]. The outcome in assay [15] and in assay [16] was inactive. Besides, the activation in assay [14] was 0.966% and 0.726%.

Take `C=C(Cl)CSC(=S)N(CC)CC`: the Potency in [17] was over 92 µM. The activity change, negative = cytotoxicity in assay [1] was -85.8% (active). Also, the Potency result in assay [2], in assay [19], in assay [8] and in [9] was “inactive” in each case. Further, the outcome in [18], in assay [3], in assay [4], in [12], in [13] and in assay [15] was inactive. For the same compound, the call in [16] was inactive. Also, in [14], the activation is -1.91%.

Regarding `Cc1ccc2c(C)cccc2c1`, the Potency in assay [17] is over 92 µM. Besides, the Potency result in assay [1], in [2], in assay [20], in [7], in assay [19] and in assay [8] was “inactive” in each case. In addition, the Potency result in assay [9] and in assay [10] was “inactive” in each case. Further, the call in assay [18], in [3], in assay [5], in [6], in assay [12] and in assay [13] was inactive. The compound was called inactive in assay [15] and in [16]. Also, in assay [14], the activation is -0.174%.

Take `Oc1cccc(Cl)c1Cl`: the Potency in assay [17] was over 92 µM. Besides, the Potency result in assay [1], in [2], in [20], in [19], in [8] and in [9] was “inactive” throughout. For the same compound, the Potency entry in [10] and in [11] was “inactive” throughout. The outcome in assay [18], in assay [3], in assay [4], in assay [5], in assay [6] and in assay [12] was inactive. Besides, the compound was called inactive in assay [15] and in [16]. The activation in assay [14] is 0.548%.

With `N#CCBr`, the Potency in assay [17] is over 92 µM; in assay [1], 10 µM (active). Besides, the Potency result in assay [2], in [20], in [7], in assay [19], in [8] and in assay [9] was “inactive” in each case. In addition, the Potency entry in assay [10] and in [11] was “inactive” throughout. The compound was classed as inactive in [5], in assay [6], in [13], in assay [15] and in [16].

For `C=CC(=O)OCC(CC)CCCC` (stereo not given), the Potency in [17] is over 92 µM. The Potency result in assay [1], in assay [7], in assay [8], in assay [9], in [10] and in assay [11] was “inactive” each time. Further, the compound was classed as inactive in assay [18], in [4], in [5], in assay [6], in assay [12] and in [13]. Further, in [16], the compound was classed as inactive. Also, the activation in assay [14] is 0.81% and 5.58%.

Regarding `COc1ccc(C=O)cc1`, in assay [17], the Potency is over 92 µM. For the same compound, the Potency entry in [1], in assay [2], in assay [20], in assay [7], in assay [19] and in [9] was “inactive” throughout. Moreover, the Potency entry in [10] was “inactive”. Besides, the outcome in assay [18], in assay [3], in [4], in [5], in [12] and in assay [13] was inactive. The call in assay [15] and in [16] was inactive. Besides, in assay [14], the activation is -1.3%.

On to `COc1cc(-c2ccc(N)c(OC)c2)ccc1N`, for which, in assay [17], the Potency was over 92 µM. Further, the call in assay [18], in [3], in [4], in [5], in assay [6] and in assay [12] was inactive. For the same compound, the compound was classed as inactive in [13]. The Potency result in assay [20], in assay [7], in assay [8], in assay [9], in assay [10] and in assay [11] was “inactive” throughout. For the same compound, the activation in assay [14] was 0.265% and -0.413% and 0.709%.

Consider `Cc1cccc(N)c1C`, for which the Potency in [17] was over 92 µM. The Potency entry in [1], in assay [2], in [20], in assay [7], in [19] and in [8] was “inactive” throughout. Also, the Potency result in [10] and in assay [11] was “inactive” each time. The compound was classed as inactive in assay [18], in [3], in assay [6], in assay [12], in assay [13] and in [15]. Also, in assay [16], the outcome was inactive. Further, in [14], the activation is 12.1%.

Turning to `O=[N+]([O-])c1ccc2c3c(cccc13)CC2`, the call in assay [18], in assay [3], in assay [5], in assay [6], in assay [12] and in assay [13] was inactive. Also, in assay [16], the compound was called inactive. Further, the Potency entry in assay [19], in assay [8], in assay [10] and in assay [11] was “inactive” in each case. The activation in assay [14] is -4.24% and -1.29%.

For `O=[N+]([O-])c1ccc(O)c([N+](=O)[O-])c1`, the Potency result in assay [2], in assay [20], in [7], in assay [19], in assay [8] and in assay [11] was “inactive” each time. Also, the outcome in assay [18], in assay [3], in assay [4], in [5], in [6] and in assay [16] was inactive. In [14], the activation is 9.63%.

(Values after PubChem BioAssay (NCATS).)
